Bioassay records: PubChem BioAssay, National Center for Advancing Translational Sciences (NCATS)
This is a sample that favours compounds with a hit; in the whole collection about 4% have one here.
TRHR enhancer: allosteric enhancers of human TRH receptor; P34981; TRHR cells, fluo-8 calcium fluorescence, EC20 TRH enhancement; AID 493056; enhancement, % at 2 µM; actives 0.66% (n = 360,000); in the data active means enhancement above about 30%; further: 0% is about no effect
Target sequence (P34981 whole entry, looked up): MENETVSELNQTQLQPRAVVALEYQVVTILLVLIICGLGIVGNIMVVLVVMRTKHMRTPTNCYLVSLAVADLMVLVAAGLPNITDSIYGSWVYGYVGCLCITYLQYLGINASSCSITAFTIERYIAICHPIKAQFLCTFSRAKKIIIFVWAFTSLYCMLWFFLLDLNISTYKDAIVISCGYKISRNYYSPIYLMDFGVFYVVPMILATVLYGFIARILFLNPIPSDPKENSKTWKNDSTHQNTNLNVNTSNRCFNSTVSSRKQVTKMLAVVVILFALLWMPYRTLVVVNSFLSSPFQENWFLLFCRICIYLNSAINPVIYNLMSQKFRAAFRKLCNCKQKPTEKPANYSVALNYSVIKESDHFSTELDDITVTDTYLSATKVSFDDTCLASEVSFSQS
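TRHR-expressing cells loaded with fluo-8 calcium dye were read kinetically (ex 480/em 530) during compound addition, then stimulated with an EC20 of TRH (10 nM final). Enhancement of the Gq-mediated intracellular calcium response was scored.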
TRHR agonist: agonists of human TRH receptor. TRHR cells, calcium flux fluo-8, FDSS agonist mode. activation, % at 2 µM. actives 0.18% (n = 360,000). AID 493084; further: 0% is about no effect
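Read-out: compound-evoked intracellular calcium rise in TRHR cells, fluo-8 dye, kinetic FDSS fluorescence at 1 s/cycle following a 10-cycle baseline. Cells cultured overnight before dye loading (30 min–1.5 h, RT).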
D1 agonist: agonists of human D1 dopamine receptor | P21728 | HEK293 T-REx D1 cells, calcium flux, agonist mode | activation, % at 2 µM | actives 1% (n = 360,000) | AID 504660; further: 0% is about no effect
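Agonism was scored from calcium flux recorded over 180 s (1 read/s) after pintool compound addition, following a 10-cycle baseline. Cells were inducible force-coupled HEK293 TREx D1, plated overnight at 30 C and loaded with no-wash calcium dye.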
D1 PAM: human D1 dopamine receptor positive modulation | AID 504651 | HEK293 TREx D1 cells, calcium flux, dopamine EC20 potentiation | potentiation, % at 10 µM | actives 0.036% (n = 360,000); in the data active means potentiation above about 30%; further: 0% is about no effect
GRP78 ERSR act: inducers of ER stress response in human glioma cells. Potency, µM, for the others: at the top dose activation, most hits filed as activators. actives 0.02% (n = 420,000). U87-MG GRP78 promoter luciferase reporter, 16 h; active means well fitted activation curve with a large enough effect; further: potency means the concentration at half of the fitted maximal effect; series mostly up to about 76 µM; % of control where 0% means no effect; nearly all actives have a fitted effect of over 35% in size
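Stably transfected U87-MG glioma cells carrying a GRP78-based luciferase sensor; 16 h compound incubation. Luminescence end-point read 10 min after Bright-Glo addition at room temperature.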
D1 antag: human D1 dopamine receptor antagonism. HEK293 TREx D1 cells, calcium flux, dopamine EC80; active compounds read low. activity change, negative = inhibition, % at 10 µM. actives 3.2% (n = 360,000). AID 504652; in the data active means activity change below about -30%; further: on the % scale 0 is the no-effect control and ±100 the full control effect
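Inducible Hek293 Trex D1 cells (tetracycline, overnight, 30 C). Calcium dye 30–90 min RT. Antagonist mode: EC80 dopamine added after 180 s compound read.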
Active calls of the source: *; . = no result shown; ! = not active in a repeat. Unless noted, no stated cut-off is given here; in the data, active means activation above about 30%; inactive means the rest.

SMILES	TRHR enhancer	TRHR agonist	D1 agonist	D1 PAM	GRP78 ERSR act	D1 antag
CCOC(=O)C1=NOC(CNC(=O)c2c(-c3ccccc3Cl)noc2C)C1 (configuration not stated)	7	0	2	15	-6%	3
Cc1csc2nc(CNS(=O)(=O)N(C)C)cn12	6	0	1	.	-1%	-72*
COc1cc(/C=C(\C#N)C(=O)Nc2ccccc2)ccc1OCCN1CCOCC1	0	1	1	-7	-1%	-22
CCOC(=O)CCn1nc(-c2ccc(C)cc2)c2ccccc2c1=O	3	-1	1	-10	-7%	-49*!
CN1CCCC(CN2c3ccccc3Sc3ccccc32)C1 (configuration not stated)	2	6	42*	-5	-3%	-23
O=C(O)Cc1ccc(NC(=O)Nc2cccc(Cl)c2)cc1	-5	0	0	-5	3%	-51*
C#CCOCCOCCOCCNc1nc(N2CCN(C(=O)CCCCCCCCCCNC(=O)Cn3cc(CCCCCN)nn3)CC2)nc(N2CCN(C(=O)CCCCCCCCCCNC(=O)Cn3cc(CCCCCN)nn3)CC2)n1	-3	5	38*	53*	-3%	37
COc1ccc(-c2noc(N3CCC(C(=O)NC(C)c4ccccc4)CC3)n2)cc1 (configuration not stated)	26	0	2	-15	-2%	-35*
O=C(CCCSc1nc2ccccc2[nH]1)Nc1nnc(C2CC2)s1	-19	0	4	-11	-3%	-36*
O=C1/C(=C\c2ccc(O)cc2)SC(=S)N1/N=C/c1ccc(O)cc1	10	52*	111*	4	9%	-23
Cc1nc(-c2ccccc2)nc2sc(C(=O)c3ccc(F)cc3)c(N)c12	-8	13	34*	-2	-2%	10
O=C(NC1CCCC1)C(c1ccsc1)N(C(=O)Cc1cccs1)c1ccc(F)cc1 (configuration not stated)	-6	2	1	-9	-4%	-7
Cc1cccc(NC(=O)c2cccc(S(=O)(=O)N(C)c3ccccc3)c2)n1	-2	0	-1	1	-1%	-10
O=C(O)c1ccc(/C=C2\SC(=S)N(Nc3ccccc3)C2=O)cc1	-2	0	2	-2	6%	-14
O=C(COC(=O)c1ccc(O)cc1O)Nc1ccc2c(c1)OCCO2	-1	0	1	-6	4%	-13
COc1ccc(NC(=O)c2sccc2C)cn1	-1	0	3	-4	5%	3
CCN1CCN(CC(=O)Nc2ccc(Cl)c(S(=O)(=O)N(C)C)c2)CC1	5	-1	5	3	-2%	17
CN(C)c1ccc(C(=O)/C=C/c2ccc(Br)cc2)cc1	-5	0	5	-4	8%	-33*
Cc1ccc2[nH]c(O)c(N=NC(=O)CCc3ccccc3)c2c1Br	32*	1	2	-3	-5%	1
CCOC(=O)C1CCN(S(=O)(=O)c2cc(-c3cc(C)no3)ccc2C)CC1	0	0	3	-4	-1%	-23
Cc1cccn2c(=O)cc(COc3cccc(NC(=O)Nc4cccc(Cl)c4)c3)nc12	-1	0	1	-2	-2%	-59*
C=CCN=c1scc(C)n1/N=C/c1ccc(O)c(O)c1	-1	0	2	-4	-4%	-50*
O=C(Cn1c(NCCO)nc2ccccc21)N1CCN(Cc2ccccc2)CC1	2	0	1	-1	3%	-41*
CN([C@@H](Cc1ccc(OS(=O)(=O)c2cccc3cnccc23)cc1)C(=O)N1CCN(c2ccccc2)CC1)S(=O)(=O)c1cccc2cnccc12	-1	0	1	0	-2%	-25
CNC(=O)CN(c1ccc(C23CC4CC(CC(C4)C2)C3)cc1)S(C)(=O)=O	-4	0	4	13	-2%	8
CCOc1ccccc1C(=O)NCC(=O)N1CCN(Cc2ccc3c(c2)OCO3)CC1	33*	0	0	-10	-4%	-15
